# ± gives the standard deviation of the averaged measurements.
# Key:
# MDA-MB-231 [1] = assay: cell viability relative to vehicle unstimulated control (fraction); higher = more viable cells; settings: pre-treatment time: 18 h then 24 h IFNg/TNF
# MDA-MB-231 [2] = assay: kynurenine production, fold change vs DMSO IFNg/TNF control; higher = more kynurenine produced (less inhibition); settings: pre-treatment time: 18 h then 24 h IFNg/TNF
# How it was run: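 Fold change over cytokine-stimulated vehicle wells on the same plate is the measure used for kynurenine production, averaged across duplicate plates in the first screening round. MDA-MB-231 cells, seeded 24 h beforehand at 7 × 10^4/well in 96-well plates, were pre-treated 18 h with each natural product in 0.1% DMSO and stimulated 24 h at 37°C with IFNγ (1 U/ml) and TNF (6.25 ng/ml). Supernatants were read at 492 nm following trichloroacetic acid and p-dimethylaminobenzaldehyde treatment, against 0–100 μM standards.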
# 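Wherever cell viability relative to vehicle unstimulated control is given: viability of the cells left after supernatant collection, read with Deep Blue dye added for 4 h, as absorbance at 570 nm minus 600 nm.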
SMILES,cell viability (MDA-MB-231 [1]),kynurenine production (MDA-MB-231 [2])
COc1cc2c(cc1OC)-c1c(OC)c(OC)cc3c1[C@H](C2)N(C)CC3 [(S)-Glaucine (Alkaloid purified from Papaver somniferum)],0.967 ± 0.013,0.905 ± 0.052
COc1cc2c3c(c1OC)-c1ccccc1C[C@H]3N(C)CC2 [Nuciferine] (compound dose: 10 uM),1.05 ± 0.051,1.1 ± 0.08
COc1ccc(CC2c3cc(OC)c(OC)cc3CCN2C)cc1OC (stereo not given) [Laudanosine] (compound dose: 10 uM),1.02 ± 0.043,0.52 ± 0.037
CC(=O)O[C@@H]1[C@H]2[C@@H](OC(=O)Cc3ccccc3)[C@@H](C)C[C@]2(OC(C)=O)C(=O)/C(C)=C/[C@@H]2[C@H](CC[C@]13CO3)C2(C)C [Euphorbia Factor L1] (compound dose: 10 uM),0.909 ± 0.045,1.11 ± 0.0098
"C=C1CC[C@H]2[C@@H](/C=C(\C)C(=O)[C@@]3(OC(C)=O)C[C@H](C)[C@H](OC(=O)c4ccccc4)[C@@H]3[C@H]1OC(C)=O)C2(C)C [5,15-Diacetyl-3-benzoyllathyrol] (compound dose: 10 uM)",1.031 ± 0.01,0.94 ± 0.14
COC(=O)[C@]1(C)CC[C@]2(C)CC[C@]3(C)C4=CC=C5C(=CC(=O)C(O)=C5C)[C@]4(C)CC[C@@]3(C)[C@@H]2C1 [Pristimerin] (compound dose: 10 uM),-0.0372 ± 0.0069,0.0819 ± 0.0029
O=C(O)c1ccc(=O)[nH]c1 [6-hydroxynicotinic acid] (compound dose: 10 uM),0.951 ± 0.036,0.973 ± 0.098
C/C=C(/C)C(=O)O[C@H]1C(C)=C[C@]23C(=O)[C@@H](C=C(C)[C@@H](O)[C@]12O)[C@H]1[C@@H](C[C@H]3C)C1(C)C [20-Deoxyingenol 3-angelate] (compound dose: 10 uM),1.04 ± 0.05,0.8582 ± 0.0053
CC(C)c1ccc2c(c1O)CC[C@H]1C3=C(CC[C@]21C)C(=O)OC3 [Triptophenolide] (compound dose: 10 uM),0.9594 ± 0.0068,0.815 ± 0.17
CC(C)[C@]12CC(=O)[C@H](C)[C@H]1C2 [α-Thujone] (compound dose: 10 uM),1.05 ± 0.058,0.947 ± 0.21
CC(C)(O)/C=C/C(=O)[C@](C)(O)[C@H]1[C@H](O)C[C@@]2(C)[C@@H]3CC=C4[C@@H](C[C@H](O)C(=O)C4(C)C)[C@]3(C)C(=O)C[C@]12C [Cucurbitacin D] (compound dose: 10 uM),0.55 ± 0.022,0.326 ± 0.083
C=C(CO)C(=O)O[C@H]1CC(=C)[C@@H]2C[C@H](O)C(=C)[C@@H]2[C@H]2OC(=O)C(=C)[C@@H]21 [Cynaropicrin] (compound dose: 10 uM),0.69 ± 0.16,0.0672 ± 0.056
C/C=C(\C)C(=O)N[C@@H](c1ccccc1)[C@@H](O)C(=O)O[C@H]1C[C@@]2(O)[C@@H](OC(=O)c3ccccc3)[C@@H]3[C@]4(OC(C)=O)CO[C@@H]4C[C@H](O)[C@@]3(C)C(=O)[C@H](OC(C)=O)C(=C1C)C2(C)C [Cephalomannine] (compound dose: 10 uM),0.738 ± 0.071,0.267 ± 0.06
C=C[C@H]1[C@H](O[C@@H]2O[C@H](CO)[C@@H](O)[C@H](O)[C@H]2O)OC=C2C(=O)OCC[C@H]21 [Sweroside] (compound dose: 10 uM),0.996 ± 0.063,0.832 ± 0.17
CC(=O)O[C@@]12C[C@@H](C)[C@@]3(O)[C@@H](C=C(CO)C[C@]4(O)C(=O)C(C)=C[C@@H]34)[C@@H]1C2(C)C [Prostratin] (compound dose: 10 uM),1.31 ± 0.36,0.737 ± 0.025
C[C@@H]1CC[C@@]2(OC1)O[C@H]1[C@@H](O)[C@H]3[C@@H]4CC[C@H]5C[C@@H](O[C@@H]6O[C@H](CO)[C@H](O[C@@H]7O[C@H](CO)[C@@H](O)[C@H](O[C@@H]8OC[C@@H](O)[C@H](O)[C@H]8O)[C@H]7O[C@@H]7O[C@H](CO)[C@H](O)[C@H](O[C@@H]8O[C@H](CO)[C@@H](O)[C@H](O)[C@H]8O)[C@H]7O)[C@H](O)[C@H]6O)[C@H](O)C[C@]5(C)[C@H]4CC[C@]3(C)[C@H]1[C@@H]2C [Digitonin] (compound dose: 10 uM),0.694 ± 0.021,0.617 ± 0.019
COc1cc2c3cc1Oc1cc(ccc1O)C[C@@H]1c4c(cc(OC)c(O)c4Oc4ccc(cc4)C[C@H]3N(C)CC2)CCN1C [Curine] (compound dose: 10 uM),0.654 ± 0.038,0.389 ± 0.026
CC(=O)OC(C)(C)/C=C/C(=O)[C@](C)(O)[C@H]1[C@H](O)C[C@@]2(C)[C@@H]3CC=C4[C@@H](C=C(O)C(=O)C4(C)C)[C@]3(C)C(=O)C[C@]12C [Cucurbitacin E] (compound dose: 10 uM),0.52 ± 0.0012,0.19 ± 0.034
C[C@@H]1CC[C@H]2[C@@H](C)C(=O)O[C@@H]3O[C@@]4(C)CC[C@@H]1[C@]32OO4 [Artemisinin] (compound dose: 10 uM),1.06 ± 0.079,0.581 ± 0.11
CC1=C[C@@H]2C(=O)[C@]3(C=C(C)[C@H](O)[C@@]3(O)[C@@H]1O)[C@H](C)C[C@@H]1[C@H]2C1(C)C [20-Deoxyingenol] (compound dose: 10 uM),0.975 ± 0.11,0.703 ± 0.12

# — the supplement of paper PMC13094657
